The source of these data is a collection of fitness landscapes (doi:10.1126/science.1257360).

B1: PhoQ; a variant is named by its letters at X, in order, P23837 (parent)
chain: MKKLLRLFFPLSLRVRFLLATAAVVLVLSLAYGMVALIGYSVSFDKTTFRLLRGESNLFYTLAKWENNKLHVELPENIDKQSPTMTLIYDENGQLLWAQRDVPWLMKMIQPDWLKSNGFHEIEADVNDTSLLLSGDHSIQQQLQEVREDDDDAEMTHSVAVNVYPATSRMPKLTIVVVDTIPVELKSSYMVWSWFIYVLSANLLLVIPLLWVAAWWSLRPIEALAKEVRELEEHNRELLNPATTRELTSLVRNLNRLLKSERERYDKYRTTLTDLTHSLKTPLXXLQXXLRSLRSEKMSVSDAEPVMLEQISRISQQIGYYLHRASMRGGTLLSRELHPVAPLLDNLTSALNKVYQRKGVNISLDISPEISFVGEQNDFVEVMGNVLDNACKYCLEFVEISARQTDEHLYIVVEDDGPGIPLSKREVIFDRGQRVDTLRPGQGVGLAVAREITEQYEGKIVAGESMLGGARMEVIFGRQHSAPKDE

In all, about 140,000 sequences were measured (“enrichment ratio after two sorts for PhoP signalling”: median about 0, highest 2% from about 11 on). This is one part of a sample in which the highest values are shown more often than they occur. A value given as a limit tells only on which side of the number the result lay.

Variants of B1 are the subject of this assay. In words: enrichment ratio after two sorts for PhoP signalling (ratio (wild type AVST 3.29)); higher = more functional. Conditions: with PhoP (E. coli).
Regarding IHWP, the enrichment ratio was at most 0.25.
WMPW: the enrichment ratio is at most 0.25.
Regarding DDPW, the enrichment ratio was at most 0.25.
With WIPR the figure was at most 0.25; with GRSL, at most 0.25; with TCMD, at most 0.25.
To TCMI belongs 15; to TCWV, 2.38.
In the case of FCMA, the enrichment ratio was found to be 5.8.
Regarding TCMV, the enrichment ratio came to 14.6.
With TCMA the figure was 15.5; with KCMH, at most 0.25.
Take HCMH: the enrichment ratio is at most 0.25.
For the variant KCMA, the enrichment ratio was at most 0.25.
To TCMH belongs 15.1; to TCIV, at most 0.25; to TCMS, 10.9.
Take FRCS: the enrichment ratio is at most 0.25.
On to HLCG, for which the enrichment ratio is at most 0.25.
With TQVV the figure was 4.23; with LDFE, at most 0.25; with SIYM, 0.397.
With FWIR, the enrichment ratio is at most 0.25.
Regarding LPTL, the enrichment ratio is at most 0.25.
With AFEF the figure was at most 0.25; with SVVF, at most 0.25; with FPHE, at most 0.25.
As to TYMF, the enrichment ratio is at most 0.25.
With KCNV the figure was at most 0.25; with FCMF, 0.805.
To KSNV belongs at most 0.25; to TCMF, 26.2; to KCTG, at most 0.25.
As for VCTG, the enrichment ratio worked out at 0.404.
With TCNV, the enrichment ratio worked out at 16.2.
With TCMG the figure was 11.4; with TCTG, 20; with TCIG, at most 0.25.
With TCVG, the enrichment ratio is at most 0.25.
With IPQW the figure was at most 0.25.
TEEP: the enrichment ratio is at most 0.25.
As to KVAI, the enrichment ratio was at most 0.25.
With VSKE the figure was at most 0.25; with LVPE, at most 0.25.
As for KFTM, the enrichment ratio is at most 0.25.
Take VECA: the enrichment ratio amounted to 3.45.
With FAFY the figure was at most 0.25; with SNSG, 10.7.
With GRCQ the figure was at most 0.25.
In the case of DDFY, the enrichment ratio was at most 0.25.
Consider TGSW, for which the enrichment ratio was at most 0.25.
To RFSN belongs 0.949; to TCFK, at most 0.25; to TCVC, at most 0.25.
As to TCWG, the enrichment ratio is at most 0.25.
To TCHP belongs at most 0.25; to TCGG, 21.5; to TCHQ, 23.4.
With WFIY the figure was at most 0.25; with HKKD, at most 0.25; with VKAH, at most 0.25.
To AFQW belongs at most 0.25.
As for SKRC, the enrichment ratio is at most 0.25.
To SKRM belongs at most 0.25.
Regarding SKGM, the enrichment ratio is at most 0.25.
Turning to SKSF, the enrichment ratio was at most 0.25.
Take SKSM: the enrichment ratio came out at 14.
Regarding SKIM, the enrichment ratio was 20.9.
With HKSM, the enrichment ratio is at most 0.25.
Regarding SKIC, the enrichment ratio amounted to 30.5.
With SKAM, the enrichment ratio was found to be 28.
For SKPM, the enrichment ratio is at most 0.25.
To SKFC belongs at most 0.25.
To SKSK belongs at most 0.25.
Regarding AFGE, the enrichment ratio is at most 0.25.
Consider KDQH, for which the enrichment ratio was at most 0.25.
To EESA belongs at most 0.25.
In the case of NRWG, the enrichment ratio is at most 0.25.
In the case of FGTG, the enrichment ratio was at most 0.25.
In the case of MKMF, the enrichment ratio is at most 0.25.
For TNYM, the enrichment ratio turned out to be 1.85.
With VHGW the figure was at most 0.25.
On to AVGW, for which the enrichment ratio stood at 12.2.
ANHW: the enrichment ratio is at most 0.25.
To AIGW belongs 11.4.
With AGGW the figure was 0.253; with ANGW, 11.4.
To AHGW belongs at most 0.25.
Consider AVGD, for which the enrichment ratio was at most 0.25.
To NVGW belongs at most 0.25.
RGVW: the enrichment ratio was at most 0.25.
In the case of GKNA, the enrichment ratio was at most 0.25.
Take CIQI: the enrichment ratio is at most 0.25.
With VWKV the figure was at most 0.25; with QAIG, at most 0.25.
With WRVK the figure was at most 0.25; with MGME, 13; with MGMY, at most 0.25.
With MGMW the figure was at most 0.25; with MGTG, at most 0.25.
With MGMG, the enrichment ratio is 42.5.
With MGWG the figure was 0.67; with LMNI, at most 0.25; with ASSL, 11.7.
With NSSL the figure was at most 0.25; with SSSL, 12.5.
In the case of SDSL, the enrichment ratio came out at 0.277.
With KSSL the figure was at most 0.25; with TSSL, 13.7; with VRSL, at most 0.25.
In the case of QSSL, the enrichment ratio worked out at 9.11.
With FSSL the figure was at most 0.25; with SYTR, at most 0.25; with VVCY, at most 0.25.
Consider GKAF, for which the enrichment ratio is at most 0.25.
To SEFE belongs 4.76; to SEVA, 10.3; to SEVG, 25.6.
With SCVR the figure was 1.05; with SEFA, 1.84.
On to SEVI, for which the enrichment ratio came to 12.2.
With SEVC the figure was 9.44; with SEFG, 15.8.
To SEGG belongs 9.05; to SLVR, 0.339.
Regarding SEVR, the enrichment ratio turned out to be 12.1.
For the variant SLVI, the enrichment ratio was found to be 2.14.
For RKKT, the enrichment ratio is at most 0.25.
With SLWN, the enrichment ratio was at most 0.25.
Regarding RRRI, the enrichment ratio is at most 0.25.
To PERI belongs at most 0.25.
To FFGE belongs at most 0.25.
With YKRH the figure was at most 0.25; with VSRE, at most 0.25; with VRMG, at most 0.25.
As for HGFC, the enrichment ratio is at most 0.25.
For SEMI, the enrichment ratio stood at 17.1.
To SEMD belongs 1.79; to SEVS, 20.4; to SQWG, at most 0.25.
To SLVS belongs 1.29; to SPWG, at most 0.25; to SEMQ, 8.89.
With SEMK the figure was 7.11; with SEMN, 4.75; with SEWG, 17.3.
For the variant SEMS, the enrichment ratio is 14.3.
With SCVS the figure was 3.13; with HDQV, at most 0.25.
To HCLM belongs at most 0.25; to NDAA, at most 0.25.
Regarding NRLG, the enrichment ratio is at most 0.25.
With NMCH the figure was at most 0.25; with HTPK, at most 0.25; with PDYQ, at most 0.25.
Turning to ANWA, the enrichment ratio was at most 0.25.
To HDKT belongs at most 0.25; to SAHC, at most 0.25.
To SEVK belongs 12.3; to SEEG, 2.48; to SEMG, 21.5.
To SLVK belongs 1.38; to SEGS, 4.52; to SEKK, at most 0.25.
Turning to EACH, the enrichment ratio came out at 2.01.
With FYVQ, the enrichment ratio was at most 0.25.
With GYNI the figure was at most 0.25.
LYDQ: the enrichment ratio is at most 0.25.
With QGLV the figure was 7.45; with FGLT, 9.94.
With FPLV the figure was at most 0.25.
Take FGLS: the enrichment ratio turned out to be 8.38.
Regarding FGLV, the enrichment ratio amounted to 11.7.
To FGLA belongs 12.2.
With HKVW the figure was at most 0.25.
For VDRE, the enrichment ratio is at most 0.25.
To EAAG belongs at most 0.25; to CSSY, 17.5; to FSSY, 0.259.
As to CVSY, the enrichment ratio is at most 0.25.
With NSSY the figure was at most 0.25; with KSSY, at most 0.25; with TSSY, 14.6.
With KMIV, the enrichment ratio is at most 0.25.
To IVGD belongs at most 0.25.
On to TDFN, for which the enrichment ratio was at most 0.25.
Take TNSM: the enrichment ratio worked out at 23.5.
To PLSM belongs at most 0.25.
Consider CLSM, for which the enrichment ratio came out at 22.7.
Turning to LNSM, the enrichment ratio was determined as 0.463.
With CLSF the figure was 10.1.
To VLSM belongs 0.436; to MNSM, 9.22.
Turning to ADSM, the enrichment ratio was at most 0.25.
For SLSM, the enrichment ratio turned out to be 8.94.
Consider TLSM, for which the enrichment ratio is 25.5.
With AHSM the figure was 4.11.
With AKSM the figure was 15.5.
